Values joined by “and” are separate entries in the source; they are usually repeats but may differ in a detail not shown here. Equal values may be shown once. Records with an inconclusive call do not appear. Active and inactive are the calls of the source. Unless noted, the call rests on the fitted dose curve; in most records, active means well fitted curve in the direction sought with a large enough effect; inconclusive means small, poorly fitted or top-dose-only effect, or another doubt; inactive means no such curve, though single readings can be large; an effect the other way counts as inactive or inconclusive. Where only a bound is given, the exact number is not on record here.

The source of these data is PubChem BioAssay (NCATS).

Test [1] can be described thus: AP1 Signaling Pathway (AID 357; active means well fitted curve in either direction with a large enough effect, not every such curve was filed as active;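 further: ME-180 reporter cells stimulated with EGF at its EC50 level; on the % scale 0 is the no-effect control and ±100 the full control effect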). The conditions noted are these: ME-180 AP-1-bla reporter, EGF-induced, beta-lactamase ratio, 5 h; at 7.69 µM (top of the series) unless noted. The method, boiled down:
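Cells are seeded overnight, exposed to compound titrations and an EC50 level of EGF for 5 hours at 37 °C, then loaded with CCF4 dye for 2.5 hours. Beta-lactamase activity under the AP-1 element is read as a blue/green ratio.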

The target in test [2] is Cytochrome P450 1A2 (Homo sapiens) (UniProt P05177). The experiment in a line: p450-cyp1a2 (AID 410; calls by dose curve; further: potency means the concentration at half of the fitted maximal effect;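 on activity change, negative = inhibition: -100% = full effect of reference inhibitor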). The procedure, abridged: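 Read-out is luminescence from luciferin produced by CYP1A2 demethylation of Luciferin-ME (100uM, at Km). Detection reagent stopped the 60 min NADPH-dependent reaction; signals were normalized to 57 uM furafylline.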
Test [3] can be described thus: NFAT Signaling Pathway (AID 444; active means well fitted curve in either direction with a large enough effect, not every such curve was filed as active;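 further: carbachol stimulus at about its EC50 of 1 µM final; on the % scale 0 is the no-effect control and ±100 the full control effect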). As to conditions: Jurkat NFAT-bla M1, carbachol, beta-lactamase ratio, 5 h; at 7.69 µM (top of the series) unless noted. The method, boiled down:
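Read-out: CCF4 FRET ratio (460 nm/530 nm) after 1 h RT dye loading, used for %activity and AC50 from titration series. Cells: Jurkat NFAT-β-lactamase/M1 line, treated with compound plus 1 uM carbachol for 5 h, 37 °C.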

Test [4] is described as follows: Stat Signaling Pathway (AID 446; active means well fitted curve in either direction with a large enough effect, not every such curve was filed as active;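 further: ME-180 cervical cancer cells given 40 pM IL-6 alongside compound; SIE-controlled beta-lactamase reporter measured as 460/530 nm FRET emission ratio; on the % scale 0 is the no-effect control and ±100 the full control effect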). As to conditions: ME-180 (cervical carcinoma) SIE beta-lactamase reporter, IL-6 stimulated, 5 h; at 7.69 µM (top of the series) unless noted. The procedure, abridged:
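Normalization used AC90 stimulation (300 pM IL-6) and AC90 inhibition (125 nM pan-JAK inhibitor at 40 pM IL-6). The underlying signal is SIE-driven beta-lactamase in ME-180 cells after 5 h IL-6 exposure with compound.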

Test [5] concerns the target Glucocorticoid receptor (Homo sapiens) (UniProt P04150). The experiment in a line: GR-GFP Redistribution (AID 450;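 active means compounds whose dose series gives a full or clear partial fitted curve of increased nuclear translocation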; further: potency means the concentration at half of the fitted maximal effect). The conditions noted are these: U2OS GR-GFP nuclear translocation, laser cytometry, 2 h.
For test [6] the target is unchanged. In words: GR-EFC Redistribution (AID 451; calls by dose curve; further: potency means the concentration at half of the fitted maximal effect). The conditions noted are these: CHO-K1 GR-EFC translocation, beta-gal luminescence, 2 h. The procedure, abridged:
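Translocation of GR-ED fusion to nuclear EA restores b-gal, read by luminescence after 1 h room-temperature detection. Engineered CHO-K1 biosensor cells, 1,000/well, exposed 2 h at 37 C to titrations up to 46 uM final.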

In test [7] the target is Mitogen-activated protein kinase 10 (Mus musculus) (UniProt Q61831). The experiment in a line: JNK3 AlphaScreen Assay (AID 530; active means well fitted curve in either direction with a large enough effect, not every such curve was filed as active;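 further: kinase came from lysate of stimulated human HepG2 cells; signal reports phosphorylation of biotinylated GST-cJun 1-79 at Ser73 with 10 µM ATP; on the % scale 0 is the no-effect control and ±100 the full control effect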). The procedure, abridged: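 Kinase buffer: 20 mM Tris-HCl pH 7.6, 10 mM MgCl2, 1 mM DTT, 0.1 mM Na3VO4, 0.01% Tween-20; ATP 10 uM. Substrate biotin-GST-cJun(1-79), enzyme from activated HepG2 lysates. Detection by Ser73 phospho-antibody AlphaScreen.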
In general terms: In Alpha technology, singlet oxygen from a donor bead excites a nearby acceptor bead.

Test [8] deals with 3',5'-cyclic-AMP phosphodiesterase 4B (Homo sapiens) (UniProt Q07343). In words: qHTS Assay for Inhibitors of PDE-IV (AID 607; active means well fitted activation curve with a large enough effect in the main read-out, with a control signal flat, not every such curve was filed as active; further: % of control where 0% means no effect). The method, boiled down:
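HEK293 ACTOne cells with CNG channel (1000/well), endogenous PDE4; membrane potential dye, compounds up to 22.9 uM final. Fluorescence Ex 535/Em 590; RO 20-1724 (100 uM final) as reference.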
A general note: qHTS replaces the single test concentration by a dilution series.

A short description of test [9]: qHTS Assay for Lipid Storage Modulators (AID 1519; calls by dose curve). The conditions noted are these: Drosophila S3 cells, BODIPY lipid droplet/cell ratio, laser cytometry, cells loaded with oleic acid; for activity change, negative = inhibition: at 25.7 µM (top of the series). The method, boiled down: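 Cells seeded at 5,000 per well were treated with compounds over a concentration series and loaded with oleic acid (400 uM, as added). Lipid droplet fluorescence (488 nm excitation, 500-530 nm channel) was read by laser-scanning cytometry and normalized to 20 uM Triacsin C.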

Test [10] has as its target ATP-dependent 6-phosphofructokinase (Trypanosoma brucei brucei) (UniProt O15648). In words: qHTS Assay to Find Inhibitors of T. brucei phosphofructokinase: hit validation (AID 492961). The procedure, abridged:
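Measures ADP output of PFK (1.25 nM) at 0.1 mM ATP, 0.5 mM F6P, pH 8.0 TEA buffer with 5 mM MgCl2. No-enzyme wells define full inhibition; uninhibited enzyme wells define zero.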

Test [11] concerns the target Ubiquitin carboxyl-terminal hydrolase 1 (Homo sapiens) (UniProt O94782). In words: Inhibitors of USP1/UAF1: Pilot qHTS (AID 504865).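 Further: rhodamine fluorescence freed from ubiquitin-rhodamine substrate followed over time; top concentration of the series differs between compounds; on the % scale 0 is the no-effect control and ±100 the full control effect; nearly all actives have a fitted effect of over 35% in size.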 The procedure, abridged:
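Enzyme-free wells gave the negative control, while test wells held 1nM USP1/UAF1 preincubated with compound for 15 min at room temperature. Ub-Rho at 150nM final started the reaction, and fluorescence at 480/540 nm was recorded kinetically.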

Test [12] has as its target Luciferin 4-monooxygenase (Photinus pyralis) (UniProt P08659). In words: Biochemical firefly luciferase enzyme assay for NPC (AID 624030).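 Further: purified P. pyralis luciferase at 10 nM with luciferin and ATP substrate; 0% = DMSO and -100% = full luciferase inhibition by PTC124 control; nearly all actives have a fitted effect of over 70% in size.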 The procedure, abridged:
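Direct inhibition of firefly luciferase enzyme (10 nM final, 50 mM Tris Acetate) assessed by luminescence within 5 minutes. Percent activity scaled between DMSO and PTC124 positive control, with concentration-effect curves classified by fit quality and response.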

Test [13] in a line: qHTS profiling for inhibitors of Plasmodium falciparum proliferation (AID 504749).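 Further: 0% = DMSO vehicle and full inhibition = artemisinin control; nearly all actives have a fitted effect of over 60% in size.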 As to conditions: P. falciparum in erythrocytes, SYBR Green DNA, 72 h. The method, boiled down:
(§1)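 In a 72 h erythrocytic culture (37 C, humidified, 5% CO2) at 2.5% hematocrit and 0.3% starting parasitemia, compounds were tested; SYBR Green I in detergent lysis buffer stained parasite DNA overnight.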

In another test the test system is AS120. Described as above. As to conditions: P. falciparum in erythrocytes, SYBR Green DNA, 72 h; series mostly up to 28.7 µM. The procedure, abridged:
as §1

A further test relates to CP238. The description is as above. The conditions noted are these: P. falciparum in erythrocytes, SYBR Green DNA, 72 h; series mostly up to 12.8 µM. The method, boiled down:
as §1

The next test deals with CP265. The test is described as above. The conditions noted are these: P. falciparum in erythrocytes, SYBR Green DNA, 72 h; series mostly up to 12.8 µM. The procedure, abridged: as §1
The next test concerns FAB9. The description is as above. As to conditions: P. falciparum in erythrocytes, SYBR Green DNA, 72 h; series mostly up to 12.8 µM. The method, boiled down: as §1
[14] abbreviates: measured here: cell count channel max response.
Where [15] appears, read: measured here: lipid channel max response.
[16] abbreviates: at 12.8 µM (top of the series), parasite line A.
Setting [17] is: at 12.8 µM (top of the series), parasite line B.

Sequence of Cytochrome P450 1A2 (Homo sapiens) (P05177 whole entry, looked up): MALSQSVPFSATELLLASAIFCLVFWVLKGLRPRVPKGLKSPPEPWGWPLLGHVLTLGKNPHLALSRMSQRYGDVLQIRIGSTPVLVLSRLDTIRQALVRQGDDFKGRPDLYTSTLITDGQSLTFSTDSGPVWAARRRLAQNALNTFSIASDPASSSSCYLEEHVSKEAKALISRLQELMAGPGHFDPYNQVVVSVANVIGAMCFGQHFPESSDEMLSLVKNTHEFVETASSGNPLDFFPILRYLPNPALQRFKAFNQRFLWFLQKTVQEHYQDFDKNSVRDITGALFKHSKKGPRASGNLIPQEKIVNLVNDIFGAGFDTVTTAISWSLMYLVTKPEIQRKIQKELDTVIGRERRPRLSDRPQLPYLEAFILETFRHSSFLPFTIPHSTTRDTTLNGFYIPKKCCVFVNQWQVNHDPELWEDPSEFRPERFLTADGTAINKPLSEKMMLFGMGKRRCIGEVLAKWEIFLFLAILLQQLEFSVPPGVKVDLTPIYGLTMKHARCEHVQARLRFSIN
Sequence of 3',5'-cyclic-AMP phosphodiesterase 4B (Homo sapiens) (Q07343 whole entry, looked up): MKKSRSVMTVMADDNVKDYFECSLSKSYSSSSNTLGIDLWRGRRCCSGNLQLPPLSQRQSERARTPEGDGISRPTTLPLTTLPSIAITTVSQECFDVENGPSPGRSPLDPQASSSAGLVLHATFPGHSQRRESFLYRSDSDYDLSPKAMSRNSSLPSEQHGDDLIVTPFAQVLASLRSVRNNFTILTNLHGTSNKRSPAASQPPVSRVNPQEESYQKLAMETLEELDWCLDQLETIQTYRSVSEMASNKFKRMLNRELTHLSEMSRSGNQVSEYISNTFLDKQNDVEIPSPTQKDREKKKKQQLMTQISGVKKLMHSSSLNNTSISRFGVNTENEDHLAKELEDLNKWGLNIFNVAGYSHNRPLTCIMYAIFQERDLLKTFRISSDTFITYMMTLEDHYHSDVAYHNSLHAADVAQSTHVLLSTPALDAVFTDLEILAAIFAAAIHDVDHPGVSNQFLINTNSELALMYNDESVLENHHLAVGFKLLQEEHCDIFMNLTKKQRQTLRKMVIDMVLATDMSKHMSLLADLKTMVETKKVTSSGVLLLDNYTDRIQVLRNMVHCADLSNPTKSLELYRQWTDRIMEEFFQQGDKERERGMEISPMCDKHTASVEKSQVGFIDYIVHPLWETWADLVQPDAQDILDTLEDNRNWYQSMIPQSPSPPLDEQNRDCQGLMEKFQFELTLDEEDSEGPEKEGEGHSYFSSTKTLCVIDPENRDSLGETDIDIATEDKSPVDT
Sequence of Luciferin 4-monooxygenase (Photinus pyralis) (P08659 whole entry, looked up): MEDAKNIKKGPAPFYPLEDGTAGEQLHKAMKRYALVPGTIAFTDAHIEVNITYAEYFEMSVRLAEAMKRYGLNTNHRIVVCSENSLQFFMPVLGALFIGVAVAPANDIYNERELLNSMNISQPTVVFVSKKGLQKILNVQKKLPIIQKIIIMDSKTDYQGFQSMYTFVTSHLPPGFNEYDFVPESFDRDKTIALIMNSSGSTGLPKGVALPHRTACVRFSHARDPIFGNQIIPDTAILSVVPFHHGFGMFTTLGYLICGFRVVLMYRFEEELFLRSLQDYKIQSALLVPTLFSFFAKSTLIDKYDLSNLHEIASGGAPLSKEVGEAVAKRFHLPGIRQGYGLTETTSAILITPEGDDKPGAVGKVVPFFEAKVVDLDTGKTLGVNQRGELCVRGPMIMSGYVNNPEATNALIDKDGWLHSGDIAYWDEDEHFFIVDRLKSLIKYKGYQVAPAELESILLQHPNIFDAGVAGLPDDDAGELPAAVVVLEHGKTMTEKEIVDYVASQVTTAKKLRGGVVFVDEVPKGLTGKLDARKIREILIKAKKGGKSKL
Sequence of Glucocorticoid receptor (Homo sapiens) (P04150 whole entry, looked up): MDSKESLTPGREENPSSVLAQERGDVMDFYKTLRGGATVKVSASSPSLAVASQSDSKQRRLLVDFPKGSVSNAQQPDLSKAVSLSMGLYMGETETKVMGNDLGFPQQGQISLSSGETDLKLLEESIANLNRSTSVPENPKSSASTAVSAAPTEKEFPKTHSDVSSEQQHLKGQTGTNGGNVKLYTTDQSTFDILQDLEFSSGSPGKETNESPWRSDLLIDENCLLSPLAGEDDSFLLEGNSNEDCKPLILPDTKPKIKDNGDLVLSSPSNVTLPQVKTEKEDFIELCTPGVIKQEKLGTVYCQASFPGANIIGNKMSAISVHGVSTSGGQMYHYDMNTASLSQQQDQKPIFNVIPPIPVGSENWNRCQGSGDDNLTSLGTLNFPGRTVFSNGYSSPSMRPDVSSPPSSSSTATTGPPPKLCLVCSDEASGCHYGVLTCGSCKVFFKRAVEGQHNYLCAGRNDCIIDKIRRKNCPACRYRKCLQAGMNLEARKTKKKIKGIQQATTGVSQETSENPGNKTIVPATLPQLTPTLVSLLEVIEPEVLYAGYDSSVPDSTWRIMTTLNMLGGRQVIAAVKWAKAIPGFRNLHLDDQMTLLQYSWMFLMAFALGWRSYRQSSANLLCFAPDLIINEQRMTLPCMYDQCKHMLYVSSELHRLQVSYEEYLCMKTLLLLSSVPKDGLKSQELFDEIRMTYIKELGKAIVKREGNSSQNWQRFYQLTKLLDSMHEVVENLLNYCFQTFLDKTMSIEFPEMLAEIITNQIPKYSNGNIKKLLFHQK
Sequence of ATP-dependent 6-phosphofructokinase (Trypanosoma brucei brucei) (O15648 whole entry, looked up): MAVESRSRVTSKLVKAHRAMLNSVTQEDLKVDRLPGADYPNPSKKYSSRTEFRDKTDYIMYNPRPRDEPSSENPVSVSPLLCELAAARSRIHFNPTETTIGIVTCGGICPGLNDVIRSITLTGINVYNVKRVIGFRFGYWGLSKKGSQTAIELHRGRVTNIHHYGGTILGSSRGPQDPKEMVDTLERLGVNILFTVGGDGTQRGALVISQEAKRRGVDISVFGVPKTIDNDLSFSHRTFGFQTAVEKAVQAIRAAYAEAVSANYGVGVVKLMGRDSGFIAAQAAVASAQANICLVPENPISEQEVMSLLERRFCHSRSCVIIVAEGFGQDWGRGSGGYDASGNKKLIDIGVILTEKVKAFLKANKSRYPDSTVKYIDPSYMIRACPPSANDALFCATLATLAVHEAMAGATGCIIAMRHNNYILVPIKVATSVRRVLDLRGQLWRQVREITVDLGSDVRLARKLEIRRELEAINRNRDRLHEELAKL
Sequence of Ubiquitin carboxyl-terminal hydrolase 1 (Homo sapiens) (O94782 whole entry, looked up): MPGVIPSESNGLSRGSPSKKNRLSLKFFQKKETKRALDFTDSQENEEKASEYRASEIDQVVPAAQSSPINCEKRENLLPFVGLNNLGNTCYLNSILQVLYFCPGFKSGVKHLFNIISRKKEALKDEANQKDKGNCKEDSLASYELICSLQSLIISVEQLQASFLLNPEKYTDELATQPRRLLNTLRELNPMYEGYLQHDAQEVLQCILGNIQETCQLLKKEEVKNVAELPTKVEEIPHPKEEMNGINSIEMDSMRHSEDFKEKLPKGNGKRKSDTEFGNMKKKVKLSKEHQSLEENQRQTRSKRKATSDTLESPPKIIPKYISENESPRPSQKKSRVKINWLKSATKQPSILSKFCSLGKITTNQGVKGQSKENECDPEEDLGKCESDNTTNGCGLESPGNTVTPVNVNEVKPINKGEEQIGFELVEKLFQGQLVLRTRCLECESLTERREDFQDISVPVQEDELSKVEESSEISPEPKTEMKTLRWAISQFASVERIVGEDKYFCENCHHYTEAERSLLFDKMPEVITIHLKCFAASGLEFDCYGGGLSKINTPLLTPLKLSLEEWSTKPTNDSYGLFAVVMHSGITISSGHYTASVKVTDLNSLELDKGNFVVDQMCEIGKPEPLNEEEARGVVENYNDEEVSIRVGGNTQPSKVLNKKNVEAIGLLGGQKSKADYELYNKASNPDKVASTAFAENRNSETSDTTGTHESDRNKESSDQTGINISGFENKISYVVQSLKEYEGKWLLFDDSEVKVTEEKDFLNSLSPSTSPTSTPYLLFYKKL

In the case of `CCC[C@H]1C(=O)N2C(N(C)C)=Nc3ccc(C)cc3N2C1=O`, the activity change, negative = inhibition in test [1] was 1.43% [at 17.2 µM] (inactive); in test [3], -21% [at 17.2 µM] (inactive); in [9] it was -3.21% (inactive). The Potency in test [2] was 1.58 µM (active); in test [5] it was > 20.6 µM (inactive); in [6], > 20.6 µM (inactive). Besides, the activity, negative = inhibition in [4] was -9.03% [at 17.2 µM] (inactive); in test [13] (setting [16]), 12.2% (inactive); in test [13] (setting [17]) it was -0.686% (inactive). The Potency result (in test [7]; in test [8]; in test [11]; in the test with AS120; in the test with CP238; with CP265) was “inactive” throughout. In addition, in the test on FAB9, the Potency result is “inactive”. For the same compound, the results for the max response in test [9] (setting [14]) and in [9] (setting [15]) were -10.8% and -12%, respectively. Also, the call in test [10] and in test [12] was inactive.
For `O=C(O)/C=C\c1ccc(Cn2ccnc2)cc1`, the results for the activity change, negative = inhibition in [1], in [3] and in [9] were -4.02% [at 17.2 µM] (inactive), -0.213% [at 17.2 µM] (inactive) and 0.716% (inactive), respectively. The Potency is 12.6 µM (active) in [2], > 20.6 µM (inactive) in test [5] and > 20.6 µM (inactive) in test [6]. The activity, negative = inhibition in test [4] is 6.45% [at 17.2 µM] (inactive); in test [13] (setting [16]) it was 2.69% (inactive); in test [13] (setting [17]) it was -5.94% (inactive). The Potency result (in test [7]; in test [8]; in [11]; in the test on AS120; in the test on CP238; in the test with CP265) was “inactive” throughout. Further, in the test on FAB9, the Potency entry is “inactive”. The max response in test [9] (setting [14]) is -6.14%; in test [9] (setting [15]) it was -3.7%. Further, the outcome in [10] and in test [12] was inactive.
For `CC1(C)S[C@@H]2[C@H](NC(=O)[C@H](C(=O)O)c3ccsc3)C(=O)N2[C@H]1C(=O)O`, the activity change, negative = inhibition in [1] was -4.81% [at 17.2 µM] (inactive) and 2.77% [at 17.2 µM] (inactive); in test [3] it was -7.87% [at 17.2 µM] (inactive) and 25.2% [at 17.2 µM] (inactive); in test [9], 1.08% (inactive). Also, the Potency result (in test [2]; in [7]; in test [8]; in [11]; in the test on AS120; in the test on CP238) was “inactive” throughout. The Potency entry in the test on CP265 and in the test with FAB9 was “inactive” throughout. The activity, negative = inhibition in test [4] is 6.96% [at 17.2 µM] (inactive) and -0.401% [at 17.2 µM] (inactive); in test [13] (at 28.7 µM (top of the series), parasite line A), -4.85% (inactive); in test [13] (at 28.7 µM (top of the series), parasite line B) it was 17.9% (inactive). For the same compound, the Potency in test [5] and in test [6] was > 20.6 µM (inactive) each time. Moreover, the max response in [9] (setting [14]) is -10.5%; in test [9] (setting [15]), -8.09%. In test [12], the result was inactive.
Take `COc1ccc(C[C@@H]2c3cc(OC)c(OC)cc3CC[N@+]2(C)CCC(=O)OCCCCCOC(=O)CC[N@@+]2(C)CCc3cc(OC)c(OC)cc3[C@H]2Cc2ccc(OC)c(OC)c2)cc1OC`: the activity change, negative = inhibition in [1] was -6.73% [at 17.2 µM] (inactive); in test [3] it was -23.4% [at 17.2 µM] (inactive); in test [9], -3.87% (inactive). Besides, the Potency result (in test [2]; in test [7]; in test [8]; in [11]; in the test on AS120; with CP238) was “inactive” in each case. For the same compound, the Potency result in the test on CP265 and in the test on FAB9 was “inactive” each time. Also, the activity, negative = inhibition in test [4] was 10.6% [at 17.2 µM] (inactive); in test [13] (setting [16]), -5.94% (inactive); in test [13] (setting [17]), 13.8% (inactive). Also, the Potency in test [5] and in [6] was > 20.6 µM (inactive) in each case. In addition, the values for the max response in test [9] (setting [14]) and in test [9] (setting [15]) were 15.3% and 6.6%, respectively. The result in [10] and in [12] was inactive.
